Shown are actives, neighbours in structure and some others; about 2.5% of the full set was active somewhere.
SUMO HTRF inh: inhibitors of in vitro SUMOylation cascade, primary screen, biochemical, HTRF, uHTS | HTRF SUMOylation assay, SAE1/SAE2 + UBC9 | inhibition, % at 35 µM | actives 0.36% (n = 290,000); in the data active means inhibition above about 50%, passing the limit was not always enough
Target sequence (P63279 whole entry, looked up): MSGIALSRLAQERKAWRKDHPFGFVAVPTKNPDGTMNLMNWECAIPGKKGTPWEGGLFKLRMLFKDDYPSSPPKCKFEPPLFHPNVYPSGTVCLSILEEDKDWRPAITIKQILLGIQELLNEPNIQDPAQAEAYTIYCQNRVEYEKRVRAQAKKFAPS
HDAC3 inhib: HDAC3 deacetylase inhibitors, primary screen, biochemical, fluorescence, cell-free homogeneous; Histone deacetylase 3 (Homo sapiens), O15379; recombinant HDAC3, fluorogenic peptide/trypsin coupled; inhibition, % at 8.3 µM; actives 0.15% (n = 320,000); AID 2718, 2010; in the data active means inhibition above about 26%, passing the limit was not always enough
G6PDH CS: L. mesenteroides G6PDH inhibitors, counter-screen for G6PDH-coupled screening assays, biochemical, Leuconostoc mesenteroides enzyme | glucose-6-phosphate dehydrogenase [Leuconostoc mesenteroides] | Purified L. mesenteroides G6PDH, diaphorase/resazurin coupled fluorescence, 45 min | inhibition, % at 5 µM | actives 0.12% (n = 200,000); in the data active means inhibition above about 50%
PHOSPHO1 block: PubChem AID 1565; Phosphoethanolamine/phosphocholine phosphatase (Homo sapiens), Q8TCT1; recombinant PHOSPHO1, absorbance phosphatase assay; inhibition, % at 13.3 µM; actives 1.1% (n = 290,000); in the data active means inhibition above about 60%
Target sequence (Q8TCT1 whole entry, looked up): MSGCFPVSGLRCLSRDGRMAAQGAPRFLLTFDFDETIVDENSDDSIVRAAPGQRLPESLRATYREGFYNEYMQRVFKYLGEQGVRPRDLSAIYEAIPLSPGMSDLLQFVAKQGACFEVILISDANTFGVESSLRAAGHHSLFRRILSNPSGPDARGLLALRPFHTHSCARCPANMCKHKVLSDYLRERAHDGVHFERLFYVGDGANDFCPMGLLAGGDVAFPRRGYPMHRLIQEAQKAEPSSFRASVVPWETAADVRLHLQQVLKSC
p97 ATPase inh: inhibitors of human p97 ATPase, primary screen, biochemical; recombinant p97 ATPase, Kinase-Glo ATP luminescence, 3 h; actives 0.42% (n = 220,000); Transitional endoplasmic reticulum ATPase (Homo sapiens), P55072; inhibition, % at 8 µM; in the data active means inhibition above about 15%
M18AAP inhibitor: PfM18AAP inhibitors, malaria aminopeptidase, primary screen, biochemical, QFRET, recombinant enzyme. M18 aspartyl aminopeptidase (Plasmodium falciparum 3D7). H-Glu-NHMec fluorogenic cleavage. inhibition, % at 7.35 µM. actives 1.2% (n = 290,000). AID 1822, 2009;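 active means inhibition above the campaign mean inhibition over all tested compounds plus 3 SD, cut at about 28% in these data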
A number is an active result; i = inactive; nt = no result shown; ! = repeats disagree.

SMILES	SUMO HTRF inh	HDAC3 inhib	G6PDH CS	PHOSPHO1 block	p97 ATPase inh	M18AAP inhibitor
Nc1c(C(=O)O)sc2nc(-c3ccccc3)cc(-c3ccc(F)cc3)c12	i	i	nt	i	i	i
O=C(c1ccc(-c2cc(O)c3ncccc3c2)cc1)N1CCNCC1	nt	i	nt	nt	nt	nt
Cc1ccc(CNC(=O)C2CCCN(c3cnccn3)C2)cc1 (configuration not stated)	i	i	nt	i	nt	i
COC(=O)c1ccccc1NC(=O)CSc1ncccn1	i	i	nt	i	i	i
COc1cccc(C(=O)Nc2cc(C)nn2-c2ccccc2)c1OC	i	i	nt	i	nt	i
CN(C)/C=N/c1nc2nccc(-c3cccc(Cl)c3)n2n1	50	i	i	i	i	i
Cc1cc(-c2n[nH]c(=S)n2-c2ccccc2)nn1C	i	i	i	i	i	i
COc1ccc(N2CCN(C(=O)CSc3nc4[nH]ncc4c(=O)n3-c3cccc4ccccc34)CC2)cc1	i	i	i	i	i	i
COCCn1c(-c2ccc(OC)cc2)c(-c2ccc(OC)cc2)oc1=O	i	i	nt	i	nt	i
CCCCN1C(=O)c2ccc(C(=O)NC3(C)CCS(=O)(=O)C3)cc2C1=O (configuration not stated)	nt	i	nt	nt	nt	nt
COc1ccccc1NC(=O)Nc1ccnn1Cc1cccs1	78	i	i	i	i	i
c1ccc(CNc2ccc(CNc3ncn[nH]3)cc2)cc1	i	i	i	i	i	i
Cc1cc2nc(CCN(Cc3cccnc3)C(=S)Nc3ccccc3)[nH]c2cc1C	i	i	i	92	i	i
CCn1c(COc2cccc(C)c2)nnc1SCC(=O)N1CCCC1	i	i	i	i	i	i
Cn1c2ccccc2c2nnc(NN)nc21	i	i	nt	i	i	30
Cc1ccc(NC(=O)Cn2nnc(C(=O)NCc3ccc(Cl)cc3)c2N)cc1F	i	i	nt	i	nt	i
COC(=O)C1=C(C)NC(=O)NC1c1ccc(-c2ccc(Cl)cc2)o1 (configuration not stated)	i	45	i	i	i	i
CCOC(=O)c1ccc(N2C(=O)CC(Sc3ncccn3)C2=O)cc1 (configuration not stated)	i	i	nt	i	nt	i
Cc1ccc(S(=O)(=O)N2CCCN(C(C)c3nc4ccccc4c(=O)[nH]3)CC2)cc1 (configuration not stated)	nt	i	nt	nt	nt	nt
CC(=O)c1ccc(OC(=O)c2ccc(Br)o2)cc1	i	67	i	i	i	i
CC(=O)N1c2ccc(S(=O)(=O)N3CCCCC3)cc2CC1C(=O)Nc1ccc(F)cc1C (configuration not stated)	i	i	nt	i	nt	i
Cc1ccc2nc3c(cc2c1)CN(Cc1ccco1)C(=NCC1CCCO1)S3 (configuration not stated)	i	i	i	i	i	i
Cn1cnnc1SCC(=O)Nc1ncc([N+](=O)[O-])s1	nt	i	nt	nt	nt	nt
Cc1ccc2c(c1)C1CN(C)CCC1N2C(=O)COc1ccc(N(C)C(=O)C(C)(C)C)cc1 (configuration not stated)	i	i	i	i	i	i
C(=N\Nc1nc2ccccc2[nH]1)/c1ccc2c(c1)OCO2	i	nt	i	i	i	29
SMILES	SUMO HTRF inh	HDAC3 inhib	G6PDH CS	PHOSPHO1 block	p97 ATPase inh	M18AAP inhibitor
CCc1ccc(C(=O)CSc2n[nH]c(C)n2)cc1	i	i	i	102	i	i
Cc1ccc(O)c(N=Nc2nccs2)c1	nt	i	nt	nt	nt	nt
CCOC(=O)/C(=N\Nc1ccc(OC)cc1)c1csc(Nc2ccccc2)n1	i	i	i	90	i	i
CCCC[C@H](CN[C@@H](CNC)[C@H](C)CC)NCCC12CCC(CC1)C2	i	i	nt	i	nt	i
Cc1cc(=O)[nH]c2ccc(S(=O)(=O)NCc3ccccc3)cc12	i	i	nt	63	nt	i
Cc1ccc(-n2nnnc2SCC(=O)c2cc(C)n(-c3cc(C)on3)c2C)c(C)c1	i	i	i	75	i	i
O=C(CSc1ncc(-c2ccc(F)cc2)[nH]1)NCc1ccco1	i	i	i	74	i	i
